MARV entry inh = qHTS for inhibitors of binding or entry into cells for Marburg Virus. Marburg virus pseudotyped entry inhibition, cell reporter. Potency, µM (highest dose often 37.8 µM), for inactives: at the highest dose activity change, negative = inhibition, most hits filed as inhibitors. 1.8% of 300,000 active; calls by dose curve; tested in HEK293 cells; further: potency means the concentration at half of the fitted maximal effect
Lassa entry inh = qHTS for Inhibitors of binding or entry into cells for Lassa Virus. Lassa virus pseudotype entry inhibition, cell reporter. Potency, µM (highest dose often 37.9 µM), inactives show at the highest dose activity change, negative = inhibition, most hits filed as inhibitors. 1.2% of 300,000 active; calls by dose curve; tested in HEK293 cells; further: potency means the concentration at half of the fitted maximal effect; nearly all actives have a fitted effect of over 50% in size
Vaccinia Venus = qHTS for Stage-Specific Inhibitors of Vaccinia Orthopoxvirus: Venus Reporter Primary qHTS; Vaccinia virus Venus reporter expression, fluorescence; Potency, µM (top dose mostly 36.5 µM), without a hit: at the highest dose activity change, negative = inhibition, usual class: inhibitors; 0.46% of 330,000 active; calls by dose curve; tested in A549 cells; further: potency means the concentration at half of the fitted maximal effect; nearly all actives have a fitted effect of over 30% in size
Vaccinia mCherry = qHTS for Stage-Specific Inhibitors of Vaccinia Orthopoxvirus: mCherry Reporter Primary qHTS | Vaccinia virus mCherry reporter infection, fluorescence | Potency, µM (series often up to 36.5 µM), for the others: at the top dose activity change, negative = inhibition, actives largely listed as inhibitors | 0.63% of 310,000 active; calls by dose curve; tested in A549 cells; further: potency means the concentration at half of the fitted maximal effect; nearly all actives have a fitted effect of over 35% in size
HCMV inh = qHTS Assay for inhibitors of the human cytomegalovirus (HCMV); 4.5% of 410,000 active; activity change, negative = inhibition, % at 57.5 µM; HFF cells, HCMV-luciferase reporter, 72 h; active compounds read low; in the data active means activity change below about -60%; inconclusive means no clear call, values can overlap the other calls; inactive means above about -39%
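Inhibition of viral replication was scored as loss of reporter luminescence in HFFs infected with HCMV-luciferase (MOI 1 PFU/cell) for 72 h; compounds tested at 2 doses, normalized to buffer and Salinomycin controls.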
HCV inh = qHTS Assay for Inhibitors of Hepatitis C Virus (HCV); Potency, µM (titrated, usually from 41.8 µM), without a hit: at the highest dose activity change, negative = inhibition, most hits filed as inhibitors; 3.4% of 340,000 active; AID 651820, 2012; Huh7.5.1 HCVcc-Cre infection, luciferase reporter, 44 h; active means well fitted inhibition curve with a large enough effect; inconclusive means small, poorly fitted or top-dose-only effect, or another doubt; inactive means no such curve, though single readings can be large or run the other way; further: potency means the concentration at half of the fitted maximal effect
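1,000 cells/well; 4 h culture; + compound; + HCVcc-Cre (~0.5 moi); 44 h; luciferase substrate, RT 15 min; read 15 sec.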
* hit, by the source's call; [ ] = dose if it differs, or a comment. An excerpt weighted towards active compounds, which were near 7.8% of everything screened. On the % scale 0 is the no-effect control and ±100 the full control effect.

CCOc1cc(CNC(=O)c2cc(-c3ccccc3)n[nH]2)cc(OCC)c1OCC was read as Lassa entry inh 2.1%[46.1 µM], Vaccinia Venus -13.5%, Vaccinia mCherry -3.3% and HCMV inh -10.2.
CN(C)c1ccc(CNc2ncc(Br)cc2Br)cc1 was read as MARV entry inh -18.9%, Lassa entry inh 5.7%, Vaccinia Venus -14.9%, Vaccinia mCherry -20.6%, HCMV inh -5.6 and HCV inh -7.8%.
`COc1ccc(-c2cc(C)no2)cc1S(=O)(=O)N1CCN(C(=O)c2ccco2)CC1` gave HCMV inh 13.6 and HCV inh -21.3%.
CCCCN(C)C(=O)C1CCC(CNS(=O)(=O)c2ccc(Cl)cc2)CC1 (stereo not drawn) was read as Lassa entry inh -23.3%[46.1 µM], Vaccinia Venus -17.6%, Vaccinia mCherry inactive and HCMV inh 0.0.
Cc1ccc(-n2c3c(c(=O)[nH]c2=O)C(NC(=O)c2ccccc2F)(C(F)(F)F)C(=O)N3)cc1C (stereo not drawn) was read as MARV entry inh -7.4%[46.1 µM], Lassa entry inh 9.6%[46.1 µM], Vaccinia Venus 7.0%, Vaccinia mCherry 6.9% and HCMV inh -5.1.
Screening CN(C)c1ccc(/C=C/c2ccnc3c(Cl)ccc(Cl)c23)cc1 returned Vaccinia Venus 31.3% and Vaccinia mCherry inconclusive.
`CCOC(=O)c1c(C=O)c(C)n(Cc2ccc(Cl)cc2)c1C` gave MARV entry inh -3.4%, Lassa entry inh -5.4%, HCMV inh -23.9 and HCV inh 8.91µM*.
For CC1CCN(S(=O)(=O)c2ccc3c(c2)c(=O)c(C(=O)NCc2ccc(Cl)cc2)cn3C)CC1 the results were MARV entry inh 18.1%[46.1 µM], Lassa entry inh 6.1%[46.1 µM], Vaccinia Venus -29.9%, Vaccinia mCherry -2.9% and HCMV inh 11.2.
For O=C(C1CC(=O)N(c2ccc3c(c2)OCCO3)C1)N1CCN(c2ccccc2)CC1 (stereo not drawn) the results were MARV entry inh 4.0%, Lassa entry inh -12.0%, Vaccinia Venus 5.9%, Vaccinia mCherry -9.4%, HCMV inh -70.2* and HCV inh -3.6%.
COc1ccc(NC(=O)c2c(C)oc3ccc(O)c(CN4CCCCCC4)c23)cc1Cl was read as MARV entry inh 4.47µM*, Lassa entry inh inconclusive, Vaccinia Venus -29.7%, Vaccinia mCherry inconclusive and HCMV inh -94.3*.
For Cc1cc(C)[n+](C)c2ccccc12 the results were Vaccinia Venus -10.0% and Vaccinia mCherry 4.3%.
Screening Cc1cc(NC(=O)CCc2ccc(-c3ccccc3)o2)no1 returned MARV entry inh inconclusive, Lassa entry inh inconclusive, Vaccinia Venus -6.0%, Vaccinia mCherry inactive, HCMV inh -101.8* and HCV inh -4.6%.
CC(C)n1ncc2c(C(=O)N3CCN(c4ccc(F)cc4)CC3)cc(-c3ccccc3)nc21 was read as HCMV inh -70.5* and HCV inh -10.5%.
`Cc1c(O)ccc2c(CN3CCN(CCO)CC3)cc(=O)oc12` gave MARV entry inh 33.6%, Lassa entry inh 9.7%, Vaccinia Venus -15.0%, Vaccinia mCherry inconclusive, HCMV inh 17.9 and HCV inh 15.0%.
For C[C@@H]1CC[C@H]2C(=O)N(Cc3ccccc3)C[C@@H](O)CN2[C@@H]1c1cccc(Br)c1 the results were MARV entry inh -22.0%[14.2 µM] and Lassa entry inh 7.1%[14.3 µM].
CCOc1ccccc1C(=O)NC1CCN(CC(=O)Nc2cc(OC)ccc2OC)CC1 was read as HCMV inh inconclusive and HCV inh 11.2µM*.
Cc1c(-c2nsc(NC(=O)c3cccs3)n2)nnn1-c1ccc(Cl)cc1 was read as Lassa entry inh -2.4%[46.1 µM], Vaccinia Venus -14.5%, Vaccinia mCherry -2.4% and HCMV inh inconclusive.
O=C(NCCCN1CCCC1=O)c1cc(-c2cccnc2)nc2ccc(Cl)cc12 was read as MARV entry inh 3.8%, Lassa entry inh -29.2%, Vaccinia Venus -1.2%, Vaccinia mCherry -3.2%, HCMV inh -32.6 and HCV inh -2.1%.
`COc1ccc(Cl)cc1NC(=O)CN1CCc2ccccc2C1` gave HCMV inh -75.1* and HCV inh inconclusive.
`Cc1ccc2nc(N(CCCN(C)C)C(=O)c3ccco3)sc2c1` gave Lassa entry inh 11.1%[46.1 µM], Vaccinia Venus 3.2%, Vaccinia mCherry -3.7%, HCMV inh -27.7 and HCV inh 10µM*.
COc1ccc(CCn2c(C)cc(C(=O)CSc3nnnn3-c3ccccc3)c2C)cc1 was read as MARV entry inh inconclusive, Lassa entry inh 13.3%, HCMV inh -70.0* and HCV inh -19.9%.
For Cc1snc(SCc2ccc(Cl)cc2)c1C#N the results were HCMV inh -99.9* and HCV inh -26.3%.
For CCCCN=C[C@]12CCC(O)CC1(O)CCC1[C@@H]2CC[C@]2(C)[C@H](C3C=CC(=O)O3)CCC12O (stereo partly drawn) the results were MARV entry inh 3.55µM*, Lassa entry inh inconclusive, Vaccinia Venus 0.316µM*, Vaccinia mCherry 0.316µM*, HCMV inh -96.8* and HCV inh 4.47µM*.
For Cc1noc(C)c1COc1ccccc1C(=O)N1CCN(S(=O)(=O)c2ccc(F)c(F)c2)CC1 the results were HCMV inh -4.6 and HCV inh 14.9%.
For CCCCC[C@@H](C)N1C[C@H](COCc2ccccc2)Oc2cc(N3CC[C@H](N(C)C)C3)ccc2S1(=O)=O the results were Vaccinia Venus inconclusive, Vaccinia mCherry inconclusive and HCMV inh -101.2*.
For COc1ccc(CCNC(=O)Cn2cccc2C(=O)c2ccccc2)c(OC)c1 the results were HCMV inh -96.2* and HCV inh inconclusive.
For CO[C@H]1[C@H](NC(=O)c2ccco2)c2ccccc2C12CCN(Cc1ccc3cccc(F)c3n1)CC2 the results were Vaccinia Venus -6.2% and Vaccinia mCherry -12.4%.
Screening CC(=O)Nc1ccc(NC(=O)c2csnn2)cc1 returned MARV entry inh 3.9%[46.1 µM], Lassa entry inh 20.1%[46.1 µM], Vaccinia Venus -4.8%, Vaccinia mCherry -7.4% and HCMV inh 29.9.
For Cc1cc(C(=O)CCl)c(C)n1Cc1ccco1 the results were MARV entry inh inconclusive, Lassa entry inh inconclusive, Vaccinia Venus 0.7%, Vaccinia mCherry -10.5%, HCMV inh -97.1* and HCV inh inconclusive.
